Results reported in PubChem BioAssay.
Calls of active or inactive are those of the source. Unless noted, the rule behind the calls is not given here.

Experiments:
[1] = compounds binding Alexa647 anti-His antibody – biochemical, small-molecule microarray, 635 nm fluorescence, artefact control for SMM control protein annotation, primary screen (AID 1128); details: higher = more signal;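 note: score merges feature fluorescence with signal-to-noise for each printed compound spot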
[2] = tested on: Human papillomavirus type 1a E7 protein (residues 1-88); assay: HPV1a E7 small-molecule binders, primary screen, biochemical, small-molecule microarray, residues 1-88, 635 nm (AID 1129); details: small-molecule microarray binding, fluorescence 635 nm; higher = more signal
[3] = target: Focal adhesion kinase 1 (Homo sapiens) (UniProt Q05397); assay: PTK2 protein binding on printed compound slides – biochemical, small-molecule microarray, 635/667 nm fluorescence, BSA, DTT, primary screen (AID 1130); details: 635 nm fluorescence, higher = more signal;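 note: composite of spot emission at 667 nm and signal to noise over triplicate slides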
[4] = tested on: Fibrinogen (Alexa647-labelled); assay: Alexa647-fibrinogen binding to printed small molecules – biochemical, small-molecule microarray, 635/667 nm fluorescence, artefact control for SMM control-protein annotation, profiling panel (AID 1131); details: fibrinogen-A647 binding fluorescence, higher = more signal;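 note: z-score merges 667 nm fluorescence with per-spot signal-to-noise over triplicate slides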
[5] = target: Follistatin (Homo sapiens) (UniProt P19883); assay: FST protein binding to printed compounds – biochemical, small-molecule microarray, 635/667 nm fluorescence, primary screen (AID 1132); details: 635 nm fluorescence, higher = more signal
[6] = target: Fibroblast growth factor 2 (Homo sapiens) (UniProt P09038); assay: basic fibroblast growth factor binding to printed compounds – biochemical, small-molecule microarray, 635/667 nm fluorescence, primary screen (AID 1133); details: FGF2, fluorescence 635/667, higher = more signal
[7] = JC-1 mitochondrial potential readout, lung cancer cells – cell-based, A549, JC-1 fluorescence, basal, 24 h, 100 nL, profiling panel (AID 1138); details: higher = more signal;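 note: A549 lung adenocarcinoma cells under basal conditions with no added stimulus; test concentration not given here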
[8] = tested on: Lefty1; assay: Lefty1 protein binding to printed compounds – biochemical, small-molecule microarray, 635/667 nm fluorescence, primary screen (AID 1139); details: fluorescence 635/667, higher = more signal
[9] = tested on: wheat germ agglutinin (Triticum aestivum), Alexa647-labelled; assay: Alexa647-WGA lectin binding to printed small molecules – biochemical, small-molecule microarray, 635/667 nm fluorescence, artefact control for SMM control-protein annotation, profiling panel (AID 1140); details: WGA-A647 binding, 635 nm fluorescence, higher = more signal;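 note: score merges 667 nm feature emission with signal to noise over triplicate slides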
[10] = target: Luciferin 4-monooxygenase (Photinus pyralis) (UniProt P08659); assay: inhibition of purified Photinus pyralis luciferase – biochemical, luminescence, purified enzyme, 2006 set, primary screen (AID 1141); details: purified firefly luciferase, SteadyGlo luminescence, 30 min; higher = more signal, called active from +8 up or from −8 down;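 note: cell-free assay with purified firefly luciferase at 100 ng per well in PBS; test concentration not given here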
[11] = tested on: Wnt5a (protein binding on small-molecule microarray); assay: small molecules binding Wnt5a protein – biophysical, small-molecule microarray, 635/667 nm fluorescence, primary screen (AID 1142); details: 635 nm fluorescence, higher = more signal;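 note: fluorescence read at 667 nm with signal to noise per printed feature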
[12] = ATP-based viability of Huh7 replicon cells – cell-based, CellTiter-Glo luminescence, basal, 48 h, cytotoxicity control for HCV replication inhibitor project, primary screen (AID 1143); details: higher = more signal, called active from +8 up or from −8 down;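 note: Huh7 hepatoma cells carrying a hepatitis C replication reporter with no stimulus; test concentration not given here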
[13] = Pseudomonas biofilm growth suppression – PAO1 strain, BacTiter-Glo luminescence, LB-PBS, primary screen (AID 1144); details: P. aeruginosa PAO1 biofilm, 12 h, higher = more signal
[14] = basal CRE-LacZ reporter activity in PC12 – cell-based, unstimulated, primary screen (AID 1145); details: no forskolin, luminescence, 4.5 h, higher = more signal, called active from +8 up or from −8 down
[15] = forskolin-driven CRE-LacZ activity in PC12 – cell-based, CRE-LacZ reporter, forskolin-stimulated, primary screen (AID 1146); details: luminescence, 4.5 h, higher = more signal, called active from +8 up or from −8 down;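 note: PC12 cells with 6xCRE LacZ reporter stimulated by forskolin 10 µM; beta-galactosidase reporter signal reflecting CREB driven transcription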
[16] = target: Streptavidin (Streptomyces avidinii) (UniProt P22629); assay: compounds binding control protein streptavidin – biophysical, small-molecule microarray, 635/667 nm fluorescence, artefact control for SMM compound annotation, primary screen (AID 1147); details: higher = more signal;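 note: signal reflects streptavidin binding to arrayed compounds as a control protein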
[17] = probe aInhba binding on compound microarray – biochemical, small-molecule microarray, 635/667 nm fluorescence, primary screen (AID 1148); details: higher = more signal;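 note: score merges 667nm spot fluorescence with signal-to-noise for antibody binding to printed compounds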
[18] = target: Torsin-1A (Homo sapiens) (UniProt O14656); assay: TOR1A wild-type binding on microarray – cell lysate, small-molecule microarray, lysate, 635/667 nm, primary screen (AID 1149); details: COS7 hTOR1A-WT lysate, 635 nm fluorescence, higher = more signal
[19] = target: Torsin-1A (Homo sapiens) (UniProt O14656); assay: torsin A mutant lysate binding on microarrays – cell lysate, small-molecule microarray, COS7 lysate, 635/667 nm fluorescence, primary screen (AID 1150); details: COS7 hTOR1A mutant lysate, 635 nm fluorescence, higher = more signal;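 note: score pools 667 nm emission and signal to noise measuring lysate protein binding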
[20] = tested on: Sonic hedgehog protein (Shh); assay: Sonic hedgehog microarray binding compounds – biochemical, small-molecule microarray, 635/667 nm fluorescence, primary screen (AID 1151); details: 635 nm fluorescence, higher = more signal;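 note: Shh protein binding to compounds spotted on small-molecule microarray slides; score combines spot fluorescence intensity with signal-to-noise across triplicate slides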

Chain of Focal adhesion kinase 1 (Homo sapiens) (Q05397 whole entry, looked up): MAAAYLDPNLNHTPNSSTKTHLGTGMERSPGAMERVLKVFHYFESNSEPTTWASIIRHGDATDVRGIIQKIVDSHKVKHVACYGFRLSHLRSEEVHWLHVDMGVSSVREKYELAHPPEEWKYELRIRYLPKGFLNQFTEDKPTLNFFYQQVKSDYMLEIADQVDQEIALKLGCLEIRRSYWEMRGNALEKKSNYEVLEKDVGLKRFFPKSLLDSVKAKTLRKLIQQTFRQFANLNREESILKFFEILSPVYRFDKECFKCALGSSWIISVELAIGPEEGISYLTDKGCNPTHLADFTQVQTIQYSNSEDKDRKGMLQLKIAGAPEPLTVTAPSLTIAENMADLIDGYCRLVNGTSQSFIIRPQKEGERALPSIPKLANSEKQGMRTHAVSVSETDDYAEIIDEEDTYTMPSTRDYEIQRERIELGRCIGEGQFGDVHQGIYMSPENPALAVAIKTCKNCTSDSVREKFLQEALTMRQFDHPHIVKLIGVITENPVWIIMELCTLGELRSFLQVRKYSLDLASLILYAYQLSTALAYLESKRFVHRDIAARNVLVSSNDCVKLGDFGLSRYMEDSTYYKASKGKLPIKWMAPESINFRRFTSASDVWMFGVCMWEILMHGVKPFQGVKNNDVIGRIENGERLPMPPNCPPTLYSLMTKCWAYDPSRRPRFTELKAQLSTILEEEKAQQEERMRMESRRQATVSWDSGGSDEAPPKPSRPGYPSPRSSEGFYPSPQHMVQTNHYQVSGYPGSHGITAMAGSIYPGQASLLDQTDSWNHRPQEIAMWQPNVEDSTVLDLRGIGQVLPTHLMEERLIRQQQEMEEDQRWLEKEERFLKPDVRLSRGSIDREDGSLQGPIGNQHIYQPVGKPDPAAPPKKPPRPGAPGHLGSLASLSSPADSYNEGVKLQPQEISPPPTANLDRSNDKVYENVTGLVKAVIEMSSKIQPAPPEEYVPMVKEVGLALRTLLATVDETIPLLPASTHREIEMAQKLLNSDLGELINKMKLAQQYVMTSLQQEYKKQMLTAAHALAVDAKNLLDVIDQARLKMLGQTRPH
Chain of Torsin-1A (Homo sapiens) (O14656 whole entry, looked up): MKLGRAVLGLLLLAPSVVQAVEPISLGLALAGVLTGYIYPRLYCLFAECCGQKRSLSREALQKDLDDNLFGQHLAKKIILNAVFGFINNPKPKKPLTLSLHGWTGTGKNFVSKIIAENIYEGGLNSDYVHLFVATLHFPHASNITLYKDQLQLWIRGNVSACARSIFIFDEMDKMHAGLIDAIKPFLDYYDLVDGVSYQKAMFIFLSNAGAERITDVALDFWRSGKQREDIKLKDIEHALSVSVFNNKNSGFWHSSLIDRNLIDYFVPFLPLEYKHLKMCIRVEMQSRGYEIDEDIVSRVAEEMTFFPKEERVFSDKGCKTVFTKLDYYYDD
Chain of Follistatin (Homo sapiens) (P19883 whole entry, looked up): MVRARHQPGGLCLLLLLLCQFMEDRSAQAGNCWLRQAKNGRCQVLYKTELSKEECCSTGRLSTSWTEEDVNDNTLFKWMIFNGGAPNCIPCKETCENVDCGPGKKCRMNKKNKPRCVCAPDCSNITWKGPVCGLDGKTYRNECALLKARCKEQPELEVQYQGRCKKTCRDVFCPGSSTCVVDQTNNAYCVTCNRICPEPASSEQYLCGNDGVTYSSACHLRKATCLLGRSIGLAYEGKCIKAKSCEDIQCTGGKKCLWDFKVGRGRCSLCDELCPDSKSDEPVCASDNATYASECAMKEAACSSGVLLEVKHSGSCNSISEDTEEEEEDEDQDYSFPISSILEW
Chain of Streptavidin (Streptomyces avidinii) (P22629 whole entry, looked up): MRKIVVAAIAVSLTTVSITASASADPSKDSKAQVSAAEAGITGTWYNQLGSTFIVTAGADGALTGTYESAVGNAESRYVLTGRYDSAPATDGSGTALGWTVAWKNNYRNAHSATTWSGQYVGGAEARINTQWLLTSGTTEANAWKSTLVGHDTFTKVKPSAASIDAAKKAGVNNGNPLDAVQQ
Chain of Luciferin 4-monooxygenase (Photinus pyralis) (P08659 whole entry, looked up): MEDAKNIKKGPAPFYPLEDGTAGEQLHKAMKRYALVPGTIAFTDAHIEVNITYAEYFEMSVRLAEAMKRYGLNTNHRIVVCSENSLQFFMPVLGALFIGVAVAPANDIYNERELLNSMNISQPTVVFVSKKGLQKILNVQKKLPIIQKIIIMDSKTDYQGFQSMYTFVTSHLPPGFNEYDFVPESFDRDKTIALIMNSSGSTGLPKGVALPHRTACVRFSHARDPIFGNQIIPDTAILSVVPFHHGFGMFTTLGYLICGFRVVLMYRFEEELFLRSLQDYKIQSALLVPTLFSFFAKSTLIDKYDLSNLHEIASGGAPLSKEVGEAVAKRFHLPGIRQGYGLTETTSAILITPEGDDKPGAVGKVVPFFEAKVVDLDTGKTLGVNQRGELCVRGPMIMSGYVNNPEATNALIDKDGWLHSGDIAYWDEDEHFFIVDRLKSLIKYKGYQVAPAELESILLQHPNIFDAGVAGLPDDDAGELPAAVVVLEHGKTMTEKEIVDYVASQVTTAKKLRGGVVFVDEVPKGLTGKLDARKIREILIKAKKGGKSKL
Chain of Fibroblast growth factor 2 (Homo sapiens) (P09038 whole entry, looked up): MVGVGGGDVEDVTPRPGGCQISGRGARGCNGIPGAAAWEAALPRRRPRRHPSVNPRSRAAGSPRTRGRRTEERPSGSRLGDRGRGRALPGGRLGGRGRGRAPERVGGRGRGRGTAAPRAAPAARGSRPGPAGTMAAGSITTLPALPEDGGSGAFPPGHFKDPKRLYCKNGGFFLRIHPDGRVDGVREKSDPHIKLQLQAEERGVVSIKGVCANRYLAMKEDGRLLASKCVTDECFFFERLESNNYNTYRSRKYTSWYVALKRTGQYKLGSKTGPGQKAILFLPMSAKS

| Compound | composite z-score [1] | composite z-score [2] | composite z-score [3] | composite z-score [4] | composite z-score [5] | composite z-score [6] | z-score [7] | composite z-score [8] | composite z-score [9] | z-score [10] | composite z-score [11] | z-score [12] | z-score [13] | z-score [14] | z-score [15] | composite z-score [16] | composite z-score [17] | composite z-score [18] | composite z-score [19] | composite z-score [20] |
| --- | --- | --- | --- | --- | --- | --- | --- | --- | --- | --- | --- | --- | --- | --- | --- | --- | --- | --- | --- | --- |
| COc1ccc(O[C@H]2C=C[C@@H](c3ccccc3)O[C@@H]2COC(=O)CCC(C)=NOC[C@@H](C)[C@H](OCc2ccccc2)C(C)C)cc1 | 0.904 | -0.834 | -0.592 | -1.24 | -0.865 | -0.621 | -0.345 | -0.338 | -0.606 | 1.05 (inactive) | -0.348 | -1.55 (inactive) | -0.0552 (inactive) | -0.901 (inactive) | 0.468 (inactive) | -0.892 | -0.203 | -0.416 | -0.632 | -0.155 |
| O=C1[C@H]2[C@H]3[C@H](O)[C@H](O)CC(=NOC[C@@H](O)COCc4ccco4)[C@H]3CC[C@H]2C(=O)N1Cc1ccc2c(c1)OCO2 | 0.729 | -0.413 | -0.237 | -0.447 | 1.3 | 1.57 | -0.0273 | 1.25 | -0.186 | 0.546 (inactive) | 0.138 | -0.012 (inactive) | 2.01 (inactive) | -0.657 (inactive) | 0.0952 (inactive) | -0.405 | -0.162 | 3.53 | 3.17 | 2.03 |
| COC(=O)[C@@H]1CC[C@H](C)[C@@H](c2ccc(C)cc2)N1C(=O)c1ccc(C=NOC[C@@H](O)COCc2ccco2)cc1 | 0.373 | -1.79 | -0.574 | -1.68 | -0.526 | -1.18 | -0.245 | -1.09 | -0.893 | 0.193 (inactive) | -0.523 | -1.83 (inactive) | 1.18 (inactive) | 5.89 (inactive) | -0.309 (inactive) | -1.24 | -0.341 | -1.72 | -2.05 | -0.334 |
| CCN1C(=O)[C@H]2[C@H]3[C@H](O)C=CC(=O)[C@@H]3CC[C@H]2C1=O | 0.635 | 0.936 | 0.0565 | 0.677 | 0.307 | 0.731 | -0.774 | 0.514 | 0.295 | -0.605 (inactive) | 0.213 | 0.148 (inactive) | 0.465 (inactive) | 0.342 (inactive) | 0.069 (inactive) | 0.232 | -0.0759 | 0.0994 | 0.546 | 0.62 |
| CC(C)(C)N1CC=CC23O[C@@H]4C=CCCOC(=O)C4[C@H]2C(=O)N(CCCCCO)[C@@H]3C1=O (stereo not given in full) | 0.373 | 0.233 | -0.441 | -1.67 | -0.435 | -0.51 | 0.678 | 0.887 | 0.671 | -0.789 (inactive) | 0.37 | -0.128 (inactive) | -0.174 (inactive) | 0.333 (inactive) | -0.329 (inactive) | -0.102 | 0.214 | 1.11 | 0.879 | 0.992 |
| [N-]=[N+]=NCc1ccccc1C[C@]1(C(=O)NCc2ccccc2)N=C(c2ccc(OCCCO)cc2)O[C@H]1c1ccccc1N=[N+]=[N-] | 1.99 | 1.17 | 1.54 | 0.967 | 0.931 | 1.49 | -0.711 | -0.875 | 0.285 | -4.08 (inactive) | 0.729 | -4.38 (inactive) | -0.144 (inactive) | 0.493 (inactive) | -0.951 (inactive) | 0.83 | -0.287 | -0.0818 | 0.334 | -0.46 |
| CCCC[C@@H](O)C1=C(C)C[C@H]2C(=O)N(Cc3ccccc3)C(=O)[C@H]2[C@H]1CO | 0.314 | 0.0359 | -0.0945 | -0.0897 | 0.438 | 0.828 | 0.923 | 0.492 | -0.423 | -0.467 (inactive) | -0.0299 | -0.295 (inactive) | -0.665 (inactive) | 1.29 (inactive) | 0.342 (inactive) | -0.451 | -0.0986 | 0.149 | -0.21 | 0.572 |
| COC(=O)[C@@H]1CCCN1C(=O)[C@@H](C)CO | 0.933 | 1.16 | 0.21 | 0.868 | 0.473 | 0.723 | -1.29 | 0.29 | 1.15 | 0.09 (inactive) | 0.111 | -2.44 (inactive) | -0.985 (inactive) | -0.347 (inactive) | -0.397 (inactive) | 0.746 | -0.183 | 1.26 | 0.546 | 0.202 |
| COc1ccc(O[C@H]2C=C[C@@H](c3ccccc3)O[C@@H]2COC(=O)CCC(C)=NOC(C)CN2CCCCc3nc(C)c(C)cc32)cc1 (stereo not given in full) | 4.16 | -0.303 | 0.214 | -0.78 | 0.0731 | -0.442 | 0.752 | -0.214 | 0.878 | 0.731 (inactive) | -0.133 | -0.622 (inactive) | -0.28 (inactive) | -0.817 (inactive) | 0.287 (inactive) | 0.095 | -0.0719 | -0.406 | -0.489 | -0.0679 |
| O=C(NN=C1C[C@@H](O)[C@@H](O)[C@@H]2[C@@H]3C(=O)N(c4ccc(F)cc4F)C(=O)[C@@H]3CC[C@@H]12)OCc1ccccc1 | 0.419 | 0.117 | -0.179 | 0.723 | 0.385 | -0.191 | -0.281 | 0.341 | 0.336 | 0.894 (inactive) | -0.132 | 0.375 (inactive) | 1.21 (inactive) | 0.16 (inactive) | 0.829 (inactive) | 0.98 | -0.128 | 0.871 | 0.464 | -0.33 |
